# Assay results reported in PubChem BioAssay AID624125 (The Scripps Research Institute Molecular Screening Center, 2012).
# Screen size: about 360,000 compounds; about 2,600 (0.72%) were called active.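 Rule for the calls: active = inhibition above its plate's cutoff, the mean inhibition of sample wells plus 3 SD (cut at about 27% in these data); inactive = the rest.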 The list comes from a sample in which actives are over-represented; it also holds similar structures and randomly drawn compounds.
# Target: Muscarinic acetylcholine receptor M4 (Homo sapiens) (UniProt P08173)
# Assay: CHRM4 blockers of acetylcholine calcium response – CHO cells, Fluo-8 calcium fluorescence, primary screen (AID 624125);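 note: 0% = acetylcholine EC80 with DMSO and 100% = DMSO without agonist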
# Conditions: CHO-hM4 cells, ACh EC80, Fluo-8 calcium fluorescence; at 3 µM; stronger effect = higher value
# Sequence of Muscarinic acetylcholine receptor M4 (Homo sapiens) (P08173 whole entry, looked up): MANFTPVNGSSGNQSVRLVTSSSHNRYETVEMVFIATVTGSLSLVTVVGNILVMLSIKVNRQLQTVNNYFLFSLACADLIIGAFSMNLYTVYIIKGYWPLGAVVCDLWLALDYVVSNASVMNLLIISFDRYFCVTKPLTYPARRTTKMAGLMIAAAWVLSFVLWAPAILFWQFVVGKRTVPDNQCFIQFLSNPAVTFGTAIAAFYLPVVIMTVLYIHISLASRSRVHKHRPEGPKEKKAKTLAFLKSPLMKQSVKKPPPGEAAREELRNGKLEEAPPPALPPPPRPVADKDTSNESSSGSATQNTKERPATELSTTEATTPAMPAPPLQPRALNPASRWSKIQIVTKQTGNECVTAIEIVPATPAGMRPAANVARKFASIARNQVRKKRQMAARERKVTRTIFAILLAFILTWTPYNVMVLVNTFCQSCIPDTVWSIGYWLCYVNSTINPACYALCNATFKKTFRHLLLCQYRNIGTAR
row,SMILES,inhibition
1,O=C(Nc1ccc(F)cc1)C1CCN(C(=O)c2ccc([N+](=O)[O-])cc2)CC1,-7.19% (inactive)
2,CC(=O)Nc1ccccc1OC(C)C(=O)N1CCC(C)CC1 (stereo not given),-7.56% (inactive)
3,Cc1ccccc1C(OCC(O)CN1CCCCC1CCO)c1ccccc1 (stereo not given),8.86% (inactive)
4,O=C(/C=C/c1ccc(Cl)cc1)Nc1ccc(S(=O)(=O)Nc2ncccn2)cc1,0.88% (inactive)
5,CC(=O)c1ccc(N2CCN(C(=O)c3ccc4nc[nH]c4c3)CC2)cc1,4.68% (inactive)
6,CCc1nc2c(OCCOc3ccc(F)cc3)cccn2c1N(C)C(=O)c1ccccc1F,1.61% (inactive)
7,COc1cccc(CNCCc2c[nH]c3ccccc23)c1OCc1ccccc1F,27.2% (active)
8,O=C1CCCC(O)=C1N=Nc1ccc2ncsc2c1,9.09% (inactive)
9,CN(O)C(=S)c1ccccc1,31.7% (active)
10,COC(=O)c1c(C)oc(C)c1S(=O)(=O)NCc1ccc(Cl)cc1,12.7% (inactive)
11,NC(=O)C1(N2CCCC2)CCN(Cc2ccccc2)CC1,-8.47% (inactive)
12,CC(C)c1ccc(-c2noc(C3CCCN(S(C)(=O)=O)C3)n2)cc1 (stereo not given),-17.6% (inactive)
13,CN(CCC#N)c1ncnc2scc(-c3ccccc3)c12,-1.83% (inactive)
14,CC1(C)C2CC[C@]3(C)C(CC=C4[C@@H]5C[C@@](C)(CO)CC[C@]5(C(=O)O)CC[C@]43C)[C@@]2(C)CC[C@@H]1O (stereo not given in full),45.8% (active)
15,Cc1nc2c(OCc3cccc(Cl)c3)cccn2c1N(C)CC1CC1,8.19% (inactive)
16,COC(=O)c1ccc(CN2CCC(CO)(Cc3ccc(OC)cc3)CC2)cc1,31.7% (active)
17,CC12CCCCC1=CC(=O)CC2 (stereo not given),2.52% (inactive)
18,Cc1onc(-c2ccccc2)c1-c1nnc(COC(=O)c2ccc(N(C)C)cc2)o1,62.4% (active)
19,COc1cc(NC(=O)COC(=O)CSc2ccc3ccccc3c2)c(C)cc1[N+](=O)[O-],-8.64% (inactive)
20,COc1cccc(/C=C/C(=O)OCC(=O)N2CCCc3ccccc32)c1,-7.08% (inactive)
21,Nc1cc2c(cc1Br)-c1ccc(F)cc1C2=O,-3.7% (inactive)
22,CC1CCN(C(=O)c2ccc(S(=O)(=O)Cc3cc(F)ccc3F)c([N+](=O)[O-])c2)CC1,-7.53% (inactive)
23,CC(C)c1cc(C(=O)N/N=C/c2ccoc2)c(O)c(C(C)C)c1,5.01% (inactive)
24,CCN(CC(=O)NCc1cccs1)S(=O)(=O)c1ccc(NC(C)=O)cc1,16.2% (inactive)
25,CC12CN(Cc3ccccc3)CC(C)(CN(Cc3ccccc3)C1)C2=NO,31.4% (active)
26,CN=C1C=C/C(=N/N=c2\ccn(O)cc2C)C=C1C,11.9% (inactive)
27,Cc1ccc(C(=O)NCC(=O)OCc2nnc(-c3ccccc3)o2)cc1,8.37% (inactive)
28,Cc1ccccc1C(OCCN(C)C)C1CCCCC1 (stereo not given),83% (active)

row,SMILES,inhibition
1,O=C(C[C@H]1C/C=C\C[C@@H](NC(=O)OCC2c3ccccc3-c3ccccc32)C(=O)O[C@@H](c2ccccc2)CNC1=O)N[C@H](CO)Cc1ccccc1,-3.13% (inactive)
2,CCOC(=O)[C@]12CCCC=C1N(CCC1=CCCCC1)C(=O)[C@H](CC(=O)NCCCOC)C2,-3.81% (inactive)
3,COc1ccccc1NC(=O)COC(=O)Cc1ccc(S(=O)(=O)N2CCCCC2)s1,-3.41% (inactive)
4,CN1CCN(C2Cc3ccc(Cl)cc3Sc3ccc(F)cc32)CC1 (stereo not given),38.1% (active)
5,CCOC(=O)CSc1nnc(NC(=O)C2CC(=O)N(c3ccc(F)cc3)C2)s1 (stereo not given),5.76% (inactive)
6,Cc1ccc(C(=O)NC(=S)Nc2ccc3[nH]c(=O)[nH]c3c2)cc1C,-8.35% (inactive)
7,CN(C(=O)CN(CCO)CC(=O)N(C)C(C)(C)Cc1ccccc1)C(C)(C)Cc1ccccc1,28.1% (active)
8,CCN1CCN(C(=O)c2ccc(CN(c3ccc(C)c(C)c3)S(C)(=O)=O)cc2)CC1,-4.91% (inactive)
9,COC(CCN(C)C)(c1ccccc1)c1ccccc1,3.06% (inactive)
10,COC(=O)c1ccc(CNC(=O)c2ccc(S(=O)(=O)N3CCCCCC3)cc2)cc1,5.81% (inactive)
11,COc1ccc(NC(=O)/C(Cl)=C(/Cl)S(=O)Cc2ccc(C)cc2)cn1 (stereo not given),50.8% (active)
12,COc1cc2c3c(c1)/C(=C1/SC(=S)NC1=O)C(=O)N3C(C)(C)C=C2C,9.66% (inactive)
13,OCCC1CN(Cc2ccc3nsnc3c2)CCN1C1CCCC1 (stereo not given),47.5% (active)
14,Nc1nc(NCc2ccccc2)n(-c2ccccc2)n1,-15.7% (inactive)
15,CCN(CC)P(=O)(C(NC(=O)OC)C(F)(F)C(F)(F)C(F)(F)C(F)F)N(CC)CC (stereo not given),2.64% (inactive)
16,CC1CCc2c(sc3c2C2=NS(=O)(=O)CCN2C=N3)C1 (stereo not given),-3.55% (inactive)
17,CC(C)c1cc(C(=O)N(C)C2CCCN(Cc3ccccc3F)C2)n(C)n1 (stereo not given),-12.6% (inactive)
18,CCOCCCN1C(=O)CN(C2CCCCC2)C(=O)C1c1ccc(OCC)c(OC)c1 (stereo not given),5.54% (inactive)
19,COc1ccccc1CNc1nc(Nc2ccccc2Cl)c2sccc2n1,3.54% (inactive)
20,Cc1ccc(S(=O)(=O)N(CC(=O)NCCSC2CCCCC2)c2ccccc2F)cc1,-2.75% (inactive)
21,O=C(CNS(=O)(=O)c1ccc(Br)s1)NCc1ccc2c(c1)OCO2,1.5% (inactive)
22,CCCCN1C(=O)/C(=C2/C=CC=CN2C)SC1=S,28.7% (active)
23,COc1ccccc1CSc1ncc(-c2ccc([N+](=O)[O-])cc2)[nH]1,-1.68% (inactive)
24,COc1ccc(-c2nc(N)sc2C2(O)C(=O)Nc3c(Br)cc(F)cc32)cc1OC (stereo not given),-0.95% (inactive)
25,O=c1[nH]c2ccccc2n1C1CCN(CCOc2ccccc2)CC1,-13.4% (inactive)
26,COc1ccc(S(=O)(=O)N2CCN(c3cnccn3)CC2)cc1,5.44% (inactive)
27,CC(CN1CCCCC1)c1ccccc1 (stereo not given),5.04% (inactive)
